Measured values as given in PubChem BioAssay (NCI).
Compounds without any hit were thinned out: in the full panel of roughly 83,000, 20% have a hit.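 In brief: 96-well plates, 48 h treatment, single concentration, percent growth endpoint.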 Unmarked numbers belong to inactive results. Active and inactive are the calls of the source. Rule for the calls: active = growth percent below 10; inactive = the rest.

What was measured:
Assay in all cases: NCI-60 one-dose screen, 48 h (100 = growth as untreated, 0 = no growth, -100 = all killed)
Details in all cases: 10 µM
[1] = tested on: SK-MEL-2 melanoma
[2] = tested on: SN12C renal
[3] = tested on: UO-31 renal
[4] = tested on: TK-10 renal
[5] = tested on: ACHN renal
[6] = tested on: CAKI-1 renal
[7] = tested on: A498 renal
[8] = tested on: MOLT-4 leukemia
[9] = tested on: EKVX NSCLC
[10] = tested on: CCRF-CEM leukemia

SMILES	growth [1]	growth [2]	growth [3]	growth [4]	growth [5]	growth [6]	growth [7]	growth [8]	growth [9]	growth [10]
CCCCC1(O)CCCCC1	112%	103%	99.1%	94.3%	101%	96.1%	115%	93.5%		
CC(C)(O)CCl	153%	106%	107%	111%	108%	103%	106%	107%		
CC1CCCC(C(=O)O)C1C(=O)O (stereo not drawn)	93.4%		92.7%	93.8%	105%	97.2%	95.8%	77.6%	95.4%	99.3%
O=[N+]([O-])c1ccc(NCSc2ccc(Cl)cc2)cc1	98.5%	86%		105%	92.8%	96.2%		61.7%	97.3%	50.4%
CCOC(=O)N/N=C/c1ccc(OC)c(OC)c1	115%	99.2%	106%	123%	106%	110%	107%	107%		91.4%
O=[N+]([O-])c1ccc(/C(=C/c2ccccc2)[n+]2ccccc2)cc1	125%	101%	100%	114%	107%	111%	101%	105%		89.9%
COc1ccc2nc3cc(Cl)ccc3c(N)c2c1	-71.2% (active)	-80.3% (active)	-74% (active)	-68.7% (active)	-99.5% (active)	-55.6% (active)		-55.4% (active)		-5.6% (active)
Cc1cc(SC#N)cc(C(C)(C)C)c1O	82.2%		93.6%	108%	101%	96.4%	86.1%	66.9%	102%	86.4%
O=C(O)COc1c(Cl)cc([N+](=O)[O-])cc1Cl	101%		94.2%	99%	106%	99.9%	97.5%	80.6%	102%	92.5%
Cc1cc(Br)nnc1Br	123%	109%		124%	108%	101%		93.4%	114%	97.8%
CCOc1ccccc1/C=N\N=C(\N)N/N=C/c1ccccc1OCC	14.9%	45.2%		67.8%	44.8%	37.2%		26.5%	64.8%	16.9%
CCOc1ccccc1/C=N/N1CCCCCC1	113%			104%	104%	85.7%		97.7%	96.7%	100%
O=C(CI)OCC(COC(=O)CI)OC(=O)CI	83.1%	76.8%	-89.8% (active)	78.9%	11.2%	-17.6% (active)	108%	44.4%		
Cc1ccc(-c2c3c(N)nc(-c4cccnc4)nc3nc3c2c(C)nn3-c2ccccc2)cc1	61.6%	82.8%	65.8%	94.6%	40%	83.6%	74.8%	93.6%		
Cn1cnc([N+](=O)[O-])c1/C=C1\Oc2ccc(Br)cc2C1=O	83.1%	98.6%	67.6%	99.7%	68.8%	87.3%	100%	60.2%		2.63% (active)
CC(=O)OC1CC2C(C)(C)CCC[C@]2(C)C2=C1C(O)=C(C(C)C)C(=O)C2=O (stereo partly drawn)	-2.83% (active)	3.28% (active)		22.5%	-95.3% (active)	-5.22% (active)		17.4%	-15.7% (active)	26.8%
